High-throughput results (PubChem)
An excerpt weighted towards active compounds, which were near 4.8% of everything screened.
DAX1 inh-1: NR0B1 (DAX1) inhibition. P51843. HEK293 Gal4-DAX1 luciferase reporter, luminescence. inhibition, % at 6.75 µM. hit rate 0.99% among 340,000. AID 504766;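 active means inhibition above the mean over all tested compounds plus 3 SD, cut at about 4.2% in these data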;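 further: inhibition shows as a rise in luminescence from relieved DAX1 repression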
ssDAF12 agonist: S. stercoralis DAF-12 activation, primary screen; hit rate 1% among 370,000; HEK293 ssDAF-12/GRIP1 lit1-tk-luc reporter, luminescence; % of 3 µM dafachronic acid response; activation, % at 6.8 µM;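 active means activation above the mean over all tested compounds plus 3 SD, cut at about 0.9% in these data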
hgDAF12 agonist: agonists of H. glycines DAF-12 nuclear receptor; activation, % at 6.8 µM; hit rate 1.8% among 370,000; HEK293 GAL4-hgDAF12 UAS-luciferase reporter, agonist luminescence; normalized to butyrate control; AID 687014;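 active means activation above a cutoff set at the mean of all screened compounds plus 3 SD, cut at about 10% in these data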
hcDAF12 agonist: H. contortus DAF-12 activation, primary screen. HEK293 hcDAF-12 lit1-tk-luc reporter, luminescence; 0% DMSO, 100% Δ7-dafachronic acid. activation, % at 6.8 µM. hit rate 1.4% among 370,000. AID 652067;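 active means activation above the mean of all tested compounds plus 3 SD, cut at about 5.5% in these data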
DAX1 inh-2: inhibitors of DAX1 repression of SF-1 activated StAR promoter; HEK293T StAR-luciferase reporter, SF-1/DAX-1 repression relief; inhibition, % at 6.8 µM; hit rate 1.1% among 370,000; AID 652010;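 active means inhibition above the mean over all tested compounds plus 3 SD, cut at about 3.6% in these data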;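 further: higher inhibition means more luminescence from relief of DAX-1 repression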
NR1D1 modulator: Rev-erb alpha (human) modulation. activity, % at 10 µM. P20393. hit rate 0.79% among 370,000. AID 1259318. Rev-erbα–FITC-DNA binding, fluorescence polarization, 90 min;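 active means activity above about 14%, limit read from the data; passing the limit was not always enough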
Target sequence (P20393 whole entry, looked up): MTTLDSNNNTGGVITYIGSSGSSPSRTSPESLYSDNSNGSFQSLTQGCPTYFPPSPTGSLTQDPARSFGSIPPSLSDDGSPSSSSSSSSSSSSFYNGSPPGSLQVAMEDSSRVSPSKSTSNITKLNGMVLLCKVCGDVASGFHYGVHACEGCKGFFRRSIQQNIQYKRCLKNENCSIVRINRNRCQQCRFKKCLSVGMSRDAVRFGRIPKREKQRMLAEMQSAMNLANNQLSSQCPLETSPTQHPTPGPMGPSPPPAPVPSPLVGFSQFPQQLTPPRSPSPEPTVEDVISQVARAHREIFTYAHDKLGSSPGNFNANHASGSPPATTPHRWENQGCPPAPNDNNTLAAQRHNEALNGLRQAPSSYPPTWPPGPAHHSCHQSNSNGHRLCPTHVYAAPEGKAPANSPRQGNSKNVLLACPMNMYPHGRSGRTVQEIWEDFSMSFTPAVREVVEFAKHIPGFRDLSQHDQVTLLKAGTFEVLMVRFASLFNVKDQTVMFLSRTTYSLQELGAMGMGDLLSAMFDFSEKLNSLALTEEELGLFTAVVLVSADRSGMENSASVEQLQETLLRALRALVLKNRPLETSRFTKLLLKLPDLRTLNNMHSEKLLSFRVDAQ
LXRb hcDAF ctr: LXR-beta agonism as hcDAF-12 counter-screen; shares compounds with hcDAF12 agonist; 3,400 tested, under 10 active; activation, % at 6.8 µM; AID 743027; HEK293 Gal4-LXR tk-luc reporter, luminescence, 24 h; normalized: DMSO 0%, positive control 100%;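 active means mean percent activation of the reporter above a cutoff set as the average over tested compounds plus their standard deviation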
hcDAF12 ag: confirmation of H. contortus DAF-12 agonists. shares compounds with hcDAF12 agonist. HEK293 hcDAF-12 lit1-tk-luc reporter, luminescence; % of Δ7-dafachronic acid response. activation, % at 6.8 µM. hit rate 61% among 3,400. AID 743032;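 active means mean activation across triplicate tests above the threshold derived from the earlier primary screen, cut at about 5.5% in these data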
Each line names hits and unclear results; the compound was inactive in the other large screens (follow-up assays come after a bar, where shown).

COc1cccc(NC(=O)c2cc3ccccc3oc2=O)c1	hgDAF12 agonist 13, hcDAF12 agonist 7.2 | LXRb hcDAF ctr inactive | hcDAF12 ag 8.7
CC(=O)Nc1nc2ccccc2n1Cc1ccc(Cl)cc1	none
C/C(=N\OCc1cccc(C(=O)O)c1)c1ccc(Cl)cc1	hgDAF12 agonist 13.1, hcDAF12 agonist 8.8 (no result: DAX1 inh-1) | LXRb hcDAF ctr inactive | hcDAF12 ag inactive
COCCn1c(C(C)C)nc2oc3ccccc3c(=O)c2c1=O	none
CCOC(=O)Nc1ccc2c(COC(=O)c3ccccc3O)cc(=O)oc2c1	none
FC(F)(F)c1nc2ccccc2c2nc3ccccc3n12	hcDAF12 agonist 8.3 | LXRb hcDAF ctr inactive | hcDAF12 ag inactive
CCOC(=O)Cn1cc(/C=N/NC(=O)c2ccc(C#N)cc2F)c2ccccc21	none
O=[N+]([O-])c1ccccc1-c1ccc(C(=S)N2CCCCC2)o1	hcDAF12 agonist 6.8 | LXRb hcDAF ctr inactive | hcDAF12 ag 7.0
COC(=O)C(Cc1ccc(O)cc1)NS(=O)(=O)Cc1ccccc1 (stereo not given)	none (no result: DAX1 inh-1)
COc1ccccc1N1CCN(C(=O)c2ccc3c(c2)nc(C)n3-c2cc(OC)c(OC)c(OC)c2)CC1	none (no result: DAX1 inh-1)
CN(CCNC(=O)c1cc2c(=O)n(C)c3ccccc3c2n1C)Cc1ccccc1	none
Cc1ccoc1C(=O)Nc1ccc2ccccc2c1	hgDAF12 agonist 12, hcDAF12 agonist 17 | LXRb hcDAF ctr inactive | hcDAF12 ag 14
O=S1(=O)c2ccc(Br)cc2OC[C@@H](c2ccccc2)N1Cc1cn(CCC2OCCCO2)nn1	none (no result: DAX1 inh-1)
NC(=S)Nc1nc2ccccc2s1	hcDAF12 agonist 7.9 | LXRb hcDAF ctr inactive | hcDAF12 ag 7.0
COc1cccc(-c2cnc3c(NC=O)cc(-c4ccc(OC)cc4OC)cn23)c1	none (no result: DAX1 inh-1)
COC(=O)[C@]1(CNC(=O)C(C)(C)C)CC(=O)N(C)[C@@H]1c1ccccc1	none (no result: DAX1 inh-1)
Cn1c(C=O)c(-c2ccc3cc[nH]c3c2)c2ccccc21	hcDAF12 agonist 7.7 | LXRb hcDAF ctr inactive | hcDAF12 ag inactive
O=C(NCc1ccccc1)c1cncc(Br)c1	none
COc1cccc(CNC(=O)[C@H]2CCCN2C(=O)[C@H]2CCCN2C(=O)c2ccc(F)c(C(F)(F)F)c2)c1	none (no result: DAX1 inh-1)
Cc1cc(-c2ccc3c(c2)COc2c4ccccc4nn2-3)on1	DAX1 inh-1 4.8, hcDAF12 agonist 9.0, DAX1 inh-2 4.5 | LXRb hcDAF ctr inactive | hcDAF12 ag 10.2
O=C(COc1ccccc1)NCC(=O)NC1=NCCS1	none
C=CCn1c(SCc2ccccc2)nc2scc(-c3ccc(C)o3)c2c1=O	none
Cc1ccnc(NC(=O)Nc2cccc(F)c2)c1	ssDAF12 agonist 1.5, hgDAF12 agonist 17, hcDAF12 agonist 16, DAX1 inh-2 3.7 | LXRb hcDAF ctr inactive | hcDAF12 ag 15
COc1ccccc1-c1nnc(SCC(=O)N2CCOCC2)o1	ssDAF12 agonist 1.1, hcDAF12 agonist 10 | LXRb hcDAF ctr inactive | hcDAF12 ag 11
COc1cc2c(cc1NC(=O)C(C)OC(=O)C1CC(=O)N(Cc3ccco3)C1)oc1ccccc12 (stereo not given)	ssDAF12 agonist 1.5, hcDAF12 agonist 8.8 | LXRb hcDAF ctr inactive | hcDAF12 ag 8.0
CC(=O)Oc1ccc(/C=C2/CCc3ccccc3C2=O)cc1	hcDAF12 agonist 7.3 | LXRb hcDAF ctr inactive | hcDAF12 ag inactive
CC(=O)c1c(C)nc(Nc2nc(C)c3cc(C)ccc3n2)nc1C	none
